Here are results for 19 molecules from PubChem BioAssay (NCATS).

Assay [1] concerns the target Rap guanine nucleotide exchange factor 3 (Homo sapiens) (UniProt O95398). Put plainly: Confirmatory qHTS for antagonist of cAMP-regulated guanine nucleotide exchange factor 3 (EPAC1) (AID 1645880). Also: nearly all actives have a fitted effect of over 55% in size. Also: potency is read from the fitted curve at half-maximal effect. In short, it runs like this:
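Nucleotide exchange uses 100 nM EPAC1, 250 nM RAP1B-BODIPY-GDP and 50 uM GDP, with compounds in a concentration-titration series. After 5 min at room temperature, fluorescence (480 nm ex/540 nm em) is read every 5 min for 30 min. Data are normalized to control ATA and DMSO.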
(In qHTS, concentration-response curves come from the screen itself.)

Assay [2] has the same target. The assay is described as follows: Confirmatory qHTS for agonist of cAMP-regulated guanine nucleotide exchange factor 3 (EPAC1) (AID 1645881). Also: nearly all actives have a fitted effect of over 75% in size. Also: potency is read from the fitted curve at half-maximal effect.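 As to activation: EPAC1 catalysed release of BODIPY-GDP from Rap1B seen as fluorescence loss; 100% = effect of cAMP agonist control.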
Assay [3] concerns the target Rap guanine nucleotide exchange factor 4 (Homo sapiens) (UniProt Q8WZA2). Put plainly: Confirmatory qHTS for agonist of cAMP-regulated guanine nucleotide exchange factor 4 (EPAC2) (AID 1645884).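 Also: nucleotide exchange releases bodipy-GDP from Rap1 and this lowers its fluorescence; nearly all actives have a fitted effect of over 65% in size.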 Also: potency is read from the fitted curve at half-maximal effect. As to activation: % is scaled to controls: 0 for no effect and ±100 for the full control effect.
For assay [4] the target is unchanged. Put plainly: Confirmatory qHTS for antagonist of cAMP-regulated guanine nucleotide exchange factor 4 (EPAC2) (AID 1645885). Also: nearly all actives have a fitted effect of over 25% in size. Also: potency is read from the fitted curve at half-maximal effect. As to activity change, negative = inhibition: % is scaled to controls: 0 for no effect and ±100 for the full control effect.
The target in assay [5] is Rap guanine nucleotide exchange factor 3 (Homo sapiens) (UniProt O95398). The assay is described as follows: Counterscreen qHTS for antagonist of cAMP-regulated guanine nucleotide exchange factor 3 (EPAC1) (AID 1645888).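 Also: fluorescence loss as bound BODIPY-GDP is released from Rap1B; % of control where 0% means no effect.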 In outline: (§1)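 Rap1B–BODIPY-GDP (250 nM) with 50 uM GDP; compounds pin-transferred to 9.74 nM–152 uM final (activator) or from 7.32 nM upwards (inhibitor). Fluorescence Ex/Em 480/540 nm read at 5 and 30 min, then after adding cAMP or buffer, at room temperature.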
In general terms: A counterscreen serves to expose hits that act by an unwanted route or on another target.

Assay [6] has the same target. The assay is described as follows: Counterscreen qHTS for agonist of cAMP-regulated guanine nucleotide exchange factor 3 (EPAC1) (AID 1645889). Also: nearly all actives have a fitted effect of over 40% in size. Also: potency is read from the fitted curve at half-maximal effect. As to activation: % of control where 0% means no effect. In outline:
as §1

Results filed as inconclusive are left out. A number with no mark means an inactive call. The source made the active and inactive calls. Calls follow the shape of the dose curve; as a rule, active = well fitted curve in the direction sought with a large enough effect; inconclusive = small, poorly fitted or top-dose-only effect, or another doubt; inactive = no such curve, though single readings can be large; an effect the other way counts as inactive or inconclusive.

Rap guanine nucleotide exchange factor 3 (Homo sapiens), sequence (O95398 whole entry, looked up): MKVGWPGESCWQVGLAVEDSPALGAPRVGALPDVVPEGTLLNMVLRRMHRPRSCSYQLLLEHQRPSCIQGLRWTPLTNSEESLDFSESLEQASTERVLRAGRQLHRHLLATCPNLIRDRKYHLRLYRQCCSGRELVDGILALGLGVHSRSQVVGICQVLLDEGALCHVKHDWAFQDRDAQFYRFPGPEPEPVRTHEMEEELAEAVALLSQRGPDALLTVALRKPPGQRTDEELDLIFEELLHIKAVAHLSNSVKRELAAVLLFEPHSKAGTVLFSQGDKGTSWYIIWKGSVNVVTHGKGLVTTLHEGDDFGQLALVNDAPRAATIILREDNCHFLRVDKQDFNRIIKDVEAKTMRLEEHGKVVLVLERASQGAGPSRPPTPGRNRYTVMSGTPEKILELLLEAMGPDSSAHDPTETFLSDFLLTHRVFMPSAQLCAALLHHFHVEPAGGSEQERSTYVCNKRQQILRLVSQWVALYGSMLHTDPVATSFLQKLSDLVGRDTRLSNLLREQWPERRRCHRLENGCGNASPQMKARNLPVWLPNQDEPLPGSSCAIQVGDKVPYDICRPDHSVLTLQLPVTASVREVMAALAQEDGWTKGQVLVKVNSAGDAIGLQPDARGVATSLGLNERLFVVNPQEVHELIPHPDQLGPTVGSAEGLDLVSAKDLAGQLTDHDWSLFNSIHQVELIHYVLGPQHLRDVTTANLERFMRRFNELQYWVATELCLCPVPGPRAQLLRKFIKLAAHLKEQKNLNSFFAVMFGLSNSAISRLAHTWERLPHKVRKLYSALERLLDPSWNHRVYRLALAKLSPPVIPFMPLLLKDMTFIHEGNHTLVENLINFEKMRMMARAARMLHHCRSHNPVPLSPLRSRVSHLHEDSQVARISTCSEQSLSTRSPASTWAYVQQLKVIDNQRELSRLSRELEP
Rap guanine nucleotide exchange factor 4 (Homo sapiens), sequence (Q8WZA2 whole entry, looked up): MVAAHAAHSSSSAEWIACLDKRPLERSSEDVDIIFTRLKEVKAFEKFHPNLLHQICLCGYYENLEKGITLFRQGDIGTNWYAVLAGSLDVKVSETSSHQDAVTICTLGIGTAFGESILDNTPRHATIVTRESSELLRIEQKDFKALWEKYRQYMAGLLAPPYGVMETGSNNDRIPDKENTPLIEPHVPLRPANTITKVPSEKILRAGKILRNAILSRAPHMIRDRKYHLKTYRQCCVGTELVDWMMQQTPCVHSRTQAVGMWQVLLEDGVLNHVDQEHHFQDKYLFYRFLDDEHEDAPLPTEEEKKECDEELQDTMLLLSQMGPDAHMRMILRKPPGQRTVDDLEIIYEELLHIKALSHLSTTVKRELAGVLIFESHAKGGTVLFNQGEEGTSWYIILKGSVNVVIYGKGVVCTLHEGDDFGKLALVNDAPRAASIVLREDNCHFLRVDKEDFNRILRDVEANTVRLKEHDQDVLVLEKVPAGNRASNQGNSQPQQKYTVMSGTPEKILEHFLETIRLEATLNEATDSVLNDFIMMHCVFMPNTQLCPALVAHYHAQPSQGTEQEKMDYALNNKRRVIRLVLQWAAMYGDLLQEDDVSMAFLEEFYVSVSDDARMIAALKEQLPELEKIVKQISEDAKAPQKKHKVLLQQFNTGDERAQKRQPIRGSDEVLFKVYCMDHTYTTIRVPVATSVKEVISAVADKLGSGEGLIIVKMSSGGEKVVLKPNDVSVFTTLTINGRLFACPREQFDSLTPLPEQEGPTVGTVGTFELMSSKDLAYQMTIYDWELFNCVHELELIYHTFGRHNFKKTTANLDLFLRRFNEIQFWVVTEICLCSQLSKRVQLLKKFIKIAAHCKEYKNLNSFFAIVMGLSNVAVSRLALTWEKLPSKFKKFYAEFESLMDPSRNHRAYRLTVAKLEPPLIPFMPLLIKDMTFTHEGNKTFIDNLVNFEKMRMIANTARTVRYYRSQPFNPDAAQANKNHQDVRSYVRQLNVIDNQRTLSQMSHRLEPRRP

With `COc1ccccc1-n1c(-c2ccccc2)c[n+]2c1CCc1ccccc1-2`, the Potency entry in assay [1], in assay [2], in assay [3], in assay [4], in assay [5] and in assay [6] was “inactive” throughout.

For `COC(=O)c1ccc(N2C(=O)CC(N3CCOCC3)C2=O)cc1` (centres undefined), the Potency entry in assay [1], in assay [2] and in assay [4] was “inactive” throughout. The activation in assay [3] was 8.32% [at 17.1 µM, percent relative to cAMP agonist control]; in assay [6], 10.6% [at 30.8 µM]. For the same molecule, the activity change, negative = inhibition in assay [5] was 6.34% [at 30.8 µM].

As for `O=C(c1ccc2c(c1)N(Cc1ccccc1)CCS2)N1CCCCC1`, the Potency entry in assay [1], in assay [2], in assay [3], in assay [4], in assay [5] and in assay [6] was “inactive” throughout.

Regarding `COc1ccc(/C=C(/NC(=O)c2ccccc2)C(=O)N/N=C/c2ccncc2)c(OC)c1`, the Potency entry in assay [1], in assay [2] and in assay [4] was “inactive” in each case. Besides, the activation in assay [3] is 2.49% [at 17.1 µM, percent relative to cAMP agonist control]; in assay [6], 12.1% [at 30.8 µM]. Moreover, the activity change, negative = inhibition in assay [5] was 28.5% [at 30.8 µM].

For the molecule `COC(=O)c1ccccc1NC(=O)CN1C(=O)COc2ccc(Cl)cc21`, the Potency result in assay [1], in assay [2], in assay [3], in assay [4], in assay [5] and in assay [6] was “inactive” each time.

`COc1ccc(-c2cc(C(F)(F)F)nc(SCC(=O)NCCc3ccccc3)n2)cc1OC`: the Potency result in assay [1], in assay [2], in assay [3], in assay [4], in assay [5] and in assay [6] was “inactive” each time.

Turning to `COc1cc(/C=C2\SC(=S)N(C(C(=O)O)c3ccccc3)C2=O)ccc1O` (centres undefined), the Potency is 47.8 µM (active) in assay [1] and 42.6 µM (active) in assay [4]. The Potency entry in assay [2], in assay [3], in assay [5] and in assay [6] was “inactive” each time.

For `Cc1ccccc1S(=O)(=O)N1C(c2ccc(Cl)c(Cl)c2)CC=C(C(=O)O)C1c1cccc(Br)c1` (centres undefined), the Potency in assay [1] was 75.7 µM (active). The Potency entry in assay [2], in assay [3], in assay [4], in assay [5] and in assay [6] was “inactive” each time.

`CCn1c(CNC(=O)COC)nc2ccccc21`: the Potency result in assay [1], in assay [2] and in assay [4] was “inactive” throughout. Also, the activation in assay [3] was 3.77% [at 17.1 µM, percent relative to cAMP agonist control]; in assay [6] it was 4.54% [at 30.8 µM]. Moreover, the activity change, negative = inhibition in assay [5] was -4.31% [at 30.8 µM].

On to `COc1ccc(-c2nnc(SCC(=O)c3ccco3)n2-c2ccccc2)cc1`, for which the Potency result in assay [1], in assay [2] and in assay [4] was “inactive” in each case. Besides, the activation in assay [3] was 3.77% [at 17.1 µM, percent relative to cAMP agonist control]; in assay [6], 4.19% [at 30.8 µM]. Further, in assay [5], the activity change, negative = inhibition is -13.6% [at 30.8 µM].

On to `COc1ccccc1Oc1ccnc2cc(Cl)ccc12`, for which the Potency entry in assay [1], in assay [2] and in assay [4] was “inactive” each time. Further, the activation in assay [3] was 3.38% [at 17.1 µM, percent relative to cAMP agonist control]; in assay [6], 5.9% [at 30.8 µM]. In addition, the activity change, negative = inhibition in assay [5] was 3.13% [at 30.8 µM].

As to `Cc1cc2ccccn2c1C(=O)c1ccccc1F`, the Potency result in assay [1], in assay [2] and in assay [4] was “inactive” throughout. Further, the activation is 3.67% [at 17.1 µM, percent relative to cAMP agonist control] in assay [3] and 21.5% [at 30.8 µM] in assay [6]. In assay [5], the activity change, negative = inhibition is -3.01% [at 30.8 µM].

For the molecule `CCOC(=O)c1sc2nc(-c3ccco3)c3c(c2c1N)CC(C)(C)OC3`, the Potency in assay [1] was 44.7 µM (active). The Potency entry in assay [2] and in assay [4] was “inactive” throughout. The activation in assay [3] was 7.15% [at 17.1 µM, percent relative to cAMP agonist control]; in assay [6] it was 25.5% [at 30.8 µM]. Further, in assay [5], the activity change, negative = inhibition was -5.49% [at 30.8 µM].

As for `CC(=O)c1ccc(N2CCN(C(=O)C3CCCN(S(=O)(=O)c4c(C)[nH]c(=O)[nH]c4=O)C3)CC2)cc1` (centres undefined), the Potency entry in assay [1], in assay [2], in assay [3], in assay [4], in assay [5] and in assay [6] was “inactive” throughout.

Consider `CC(OC(=O)CCN1C(=O)C2CC=CCC2C1=O)C(=O)Nc1cccc(C#N)c1` (centres undefined), for which the Potency result in assay [1], in assay [2] and in assay [4] was “inactive” in each case. In addition, the activation is 3.57% [at 17.1 µM, percent relative to cAMP agonist control] in assay [3] and 3.18% [at 30.8 µM] in assay [6]. The activity change, negative = inhibition in assay [5] is -8.99% [at 30.8 µM].

`Cc1ccc(C(C)C)cc1OCC(=O)NC1CCCCCCC1`: the Potency result in assay [1], in assay [2] and in assay [4] was “inactive” each time. The activation in assay [3] is -1.54% [at 17.1 µM, percent relative to cAMP agonist control]; in assay [6], -2.78% [at 30.8 µM]. For the same molecule, the activity change, negative = inhibition in assay [5] was -15.5% [at 30.8 µM].

On to `CN1/C(=C\C=C(/C#N)C(=O)Nc2ccccc2F)C(C)(C)c2ccccc21`, for which the Potency result in assay [1], in assay [4] and in assay [5] was “inactive” in each case. In addition, the Potency in assay [2] is 100 µM (active); in assay [3] it was 100 µM (active); in assay [6], 14.1 µM (active).

For the molecule `CC(=O)N1CCc2cc(CNC(=O)c3ccccc3Br)ccc21`, the Potency result in assay [1], in assay [2], in assay [3], in assay [4], in assay [5] and in assay [6] was “inactive” in each case.

For `COC(=O)c1sccc1NS(=O)(=O)c1ccccc1[N+](=O)[O-]`, the Potency result in assay [1], in assay [2] and in assay [4] was “inactive” each time. Moreover, the activation in assay [3] is -1.71% [at 17.1 µM, percent relative to cAMP agonist control]; in assay [6] it was 33.8% [at 30.8 µM]. The activity change, negative = inhibition in assay [5] was -0.412% [at 30.8 µM].
